Source: PubChem BioAssay AID720549 (National Center for Advancing Translational Sciences (NCATS), 2013)
Inconclusive results are not listed. Where a call stands in place of a potency, no number is given. Active and inactive are the calls of the source. Calls follow the shape of the dose curve; as a rule, active = well fitted inhibition curve with a large enough effect; inconclusive = small, poorly fitted or top-dose-only effect; inactive = flat fitted curve, though single readings scatter.

These compounds were tested against RecQ-like DNA helicase BLM (Homo sapiens) (UniProt P54132) (assay: qHTS for Inhibitors of Bloom's syndrome helicase (BLM): Helicase ATPase Orthogonal Confirmatory Assay for SAR). Settings: purified BLM helicase ATPase activity assay; series mostly up to 57.1 µM.
Method in brief: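 Purified BLM (2 nM) in Tris-HCl pH 8.0 with MgCl2, DTT, Tween-20, preincubated 15 min with compound. Reaction with 200 nM ssDNA and 100 uM ATP ran 15 min; ADP-Glo luminescence, four-parameter Hill fit.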

Chain of RecQ-like DNA helicase BLM (Homo sapiens) (P54132 whole entry, looked up): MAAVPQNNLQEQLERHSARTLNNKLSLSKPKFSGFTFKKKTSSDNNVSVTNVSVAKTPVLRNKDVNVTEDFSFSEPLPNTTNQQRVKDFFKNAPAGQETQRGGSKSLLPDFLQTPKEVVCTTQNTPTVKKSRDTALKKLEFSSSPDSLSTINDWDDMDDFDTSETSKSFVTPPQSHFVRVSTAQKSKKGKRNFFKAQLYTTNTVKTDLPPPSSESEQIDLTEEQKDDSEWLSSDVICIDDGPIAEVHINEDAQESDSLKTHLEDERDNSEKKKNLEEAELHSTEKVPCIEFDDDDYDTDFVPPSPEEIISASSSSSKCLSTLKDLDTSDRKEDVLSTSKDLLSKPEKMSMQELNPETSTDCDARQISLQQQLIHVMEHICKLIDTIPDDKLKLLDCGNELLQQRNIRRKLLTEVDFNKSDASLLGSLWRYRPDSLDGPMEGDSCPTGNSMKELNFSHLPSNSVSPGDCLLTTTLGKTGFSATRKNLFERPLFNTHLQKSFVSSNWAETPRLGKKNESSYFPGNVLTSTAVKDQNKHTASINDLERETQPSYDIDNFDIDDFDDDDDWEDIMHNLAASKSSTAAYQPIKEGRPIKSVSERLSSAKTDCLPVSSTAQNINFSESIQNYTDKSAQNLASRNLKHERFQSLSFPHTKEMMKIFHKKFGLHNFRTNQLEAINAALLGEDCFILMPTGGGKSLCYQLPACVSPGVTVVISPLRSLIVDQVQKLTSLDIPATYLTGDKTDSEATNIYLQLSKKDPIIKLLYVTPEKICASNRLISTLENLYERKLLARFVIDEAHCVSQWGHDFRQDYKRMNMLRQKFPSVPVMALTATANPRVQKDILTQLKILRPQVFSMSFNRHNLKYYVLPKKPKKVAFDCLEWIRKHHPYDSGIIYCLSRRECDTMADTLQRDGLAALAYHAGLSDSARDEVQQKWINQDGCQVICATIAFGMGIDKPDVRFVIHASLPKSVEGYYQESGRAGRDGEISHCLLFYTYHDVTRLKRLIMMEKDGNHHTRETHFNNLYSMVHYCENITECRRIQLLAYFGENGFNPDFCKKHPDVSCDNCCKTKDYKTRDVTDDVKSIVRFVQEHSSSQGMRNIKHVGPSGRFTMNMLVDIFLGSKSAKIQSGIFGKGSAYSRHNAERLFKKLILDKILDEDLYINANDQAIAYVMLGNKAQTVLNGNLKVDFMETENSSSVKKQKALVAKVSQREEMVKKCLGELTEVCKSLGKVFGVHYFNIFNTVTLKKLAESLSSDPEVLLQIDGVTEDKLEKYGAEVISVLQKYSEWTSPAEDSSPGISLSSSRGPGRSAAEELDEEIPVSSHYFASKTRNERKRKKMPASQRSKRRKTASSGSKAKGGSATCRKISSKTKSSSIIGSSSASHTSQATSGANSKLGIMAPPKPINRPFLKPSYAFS

| Structure (SMILES) | Potency |
| --- | --- |
| N#Cc1cc(NC(=O)Nc2nnc(-c3ccncc3)s2)ccc1-c1ccc[nH]1 | 7.25 µM (active) |
| O=C(Nc1ccc(-c2ccccc2)cc1)Nc1nnc(-c2ccncc2)s1 | inactive |
| O=C(Nc1ccc2ccccc2c1)Nc1nnc(Br)s1 | inactive |
| O=C(Nc1ccc2sccc2c1)Nc1nnc(-c2ccncc2)s1 | 7.25 µM (active) |
| O=C(Nc1ccc(Cl)c(Cl)c1)N1CCN(c2ccncc2)CC1 | inactive |
| O=C(Cc1nnc(-c2ccncc2)s1)Nc1ccc(F)c(C(F)(F)F)c1 | inactive |
| O=C(Nc1ccc2ccccc2c1)Nc1nnc(-c2ccncc2)s1 | 3.24 µM (active) |
| O=S(=O)(Cc1ccc(Cl)c(Cl)c1)Nc1nnc(-c2ccncc2)s1 | inactive |
| O=C(Nc1ccc2ccccc2c1)Nc1nnc(-c2ccccc2Cl)s1 | inactive |
| O=C(Nc1ccc(-c2nc3ccccc3[nH]2)cc1)Nc1ccc2c(c1)CCCO2 | inactive |
| O=C(Nc1ccc(Oc2ccccc2)cc1)Nc1nnc(-c2ccncc2)s1 | inactive |
| COc1ccccc1CNC(=O)Nc1nnc(-c2ccncc2)s1 | inactive |
| O=C(Cc1ccc2ccccc2c1)Nc1nnc(-c2ccncc2)s1 | 16.2 µM (active) |
| O=C(Nc1ccc2ccccc2c1)Nc1nnc(-c2ccccc2F)s1 | inactive |
| CN1CCN(c2nnc(NC(=O)Nc3ccc(Cl)c(Cl)c3)s2)CC1 | inactive |
| Nc1ccc(NC(=O)Nc2nnc(-c3ccncc3)s2)cc1C(F)(F)F | inactive |
| CC(C)(C)c1cccc(NC(=O)Nc2nnc(-c3ccncc3)s2)c1 | inactive |
| Nc1ccc(-c2nnc(NC(=O)Nc3ccc(Cl)c(Cl)c3)s2)cc1 | inactive |
| N#Cc1cc(NC(=O)Nc2nnc(-c3ccncc3)s2)ccc1Br | 0.646 µM (active) |
| c1ccc2[nH]c(Nc3nnc(-c4ccncc4)s3)nc2c1 | inactive |
| O=C(Nc1ccc(Cl)nc1)Nc1nnc(-c2ccncc2)s1 | 1.62 µM (active) |
| O=C(Nc1ccc(F)c(C(F)(F)F)c1)Nc1nnc(-c2ccncc2)o1 | inactive |
| O=C(Nc1ccc(F)c(C(F)(F)F)c1)Nc1ccc(-c2ccncc2)s1 | inactive |
| O=C(Nc1nnc(-c2ccncc2)s1)Nc1ccc(Cl)cc1F | inactive |
